Screening results (PubChem BioAssay)
RGS4-Gao reg = human RGS4-Galphao interaction regulation; binding response (% of control), % at 10 µM; P09471; Multiplexed bead flow cytometry, RGS4-Galphao binding; actives lie on both sides; AID 1415; 0.33% of 220,000 active; in the data active means binding response below about 49% or above about 150%; inactive means in between;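 further: fluorescent Galphao activated with aluminum fluoride binding bead-coupled RGS4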
RGS7-Gao = human RGS7-Galphao interaction regulation. binding response (% of control), % at 10 µM. 0.35% of 220,000 active. AID 1439. Multiplexed bead flow cytometry, RGS7-Galphao binding; actives lie on both sides; in the data active means binding response below about 49% or above about 150%; inconclusive means no clear call, values can overlap the other calls; inactive means in between;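 further: fluorescent Galphao held in activated GDP-AlF4 state binding bead-coupled RGS7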
Avidin bead fluor = compound fluoresces at 488/530 nm on avidin beads. compound fluorescence 488/530 nm, flow cytometry; stronger effect = higher value. fluorescence (KMESF) at 10 µM. 0.38% of 220,000 active. AID 1775; in the data active means fluorescence above about 47
RGS16-Gao = regulators of human RGS16-Galphao interaction. O15492+P09471. bead-based flow cytometry RGS16-Galphao binding, fluorescence; actives lie on both sides. binding response (% of control), % at 10 µM. 0.38% of 220,000 active; call rule not given here;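 further: Galphao activated by GDP with aluminum fluoride before binding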
RGS8-Gao = human RGS8-Galphao interaction regulation | multiplexed bead flow cytometry, RGS8-Galphao binding; actives lie on both sides | response (percent of control binding), % at 10 µM | AID 1423 | P09471 | 0.34% of 220,000 active; in the data active means response below about 60% or above about 140%; inactive means in between;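 further: Galphao activated as the GDP aluminium fluoride complex binding bead-coupled RGS8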
GSH bead fluor = GSH bead compound fluorescence profile; GSH beads flow cytometry, compound fluorescence 488/530 nm; stronger effect = higher value; fluorescence (KMESF) at 10 µM; 0.25% of 190,000 active; AID 1776; in the data active means fluorescence above about 89;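 further: glutathione beads carrying GST-tagged Bcl family fusion proteins plus one bare bead set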
Avidin counter = counter-screen: compounds disrupting biotin binding to avidin beads; shares compounds with RGS16-Gao; streptavidin beads, fluorescein-biotin binding, flow cytometry; inhibition, % at 10 µM; 1,700 tested, under 10 active;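 active means inhibition above 50%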;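 further: median green fluorescence of gated singlet beads compared with DMSO control wells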
RGS8-Gao confirm = RGS8-Galphao interaction regulation, single point confirmation; 3% of 1,700 active; bead-based flow cytometry RGS8-Galphao binding, fluorescence; actives lie on both sides; binding response (% of control), % at 10 µM; shares compounds with RGS16-Gao; in the data active means binding response below about 72% or above about 130%; inactive means in between;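 further: Galphao activated as GDP AlF4 complex before binding bead RGS8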
RGS7-Gao single = RGS7-Galphao interaction regulation, single point confirmation; shares compounds with RGS16-Gao; bead-based flow cytometry RGS7-Galphao binding; actives lie on both sides; response (percent of control binding), % at 10 µM; 7.8% of 1,700 active; AID 1837; in the data active means response below about 75% or above about 130%; inactive means in between;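 further: fluorescent Galphao activated with GDP and aluminum fluoride binding bead-coupled RGS7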
RGS16-Gao conf = confirmation of regulators of human RGS16-Galphao interaction; shares compounds with RGS16-Gao; bead-based flow cytometry, RGS16-Galphao binding; actives lie on both sides; response (% of control binding), % at 10 µM; 4% of 1,700 active; in the data active means response below about 74% or above about 130%; inactive means in between;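 further: Galphao activated as the GDP aluminium fluoride complex binding bead-coupled RGS16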
RGS4-Gao single = confirmation of regulators of human RGS4-Galphao interaction | RGS4-Galphao binding, multiplexed bead flow cytometry; actives lie on both sides | AID 1840 | binding response (% of control), % at 10 µM | 4% of 1,700 active | shares compounds with RGS16-Gao; in the data active means binding response below about 74% or above about 130%; inactive means in between
RGS19-Gao conf = confirmation of regulators of human RGS19-Galphao interaction. shares compounds with RGS16-Gao. bead-based flow cytometry RGS19-Galphao binding; actives lie on both sides. response (percent of control binding), % at 10 µM. 5% of 1,700 active. AID 1841; in the data active means response below about 50% or above about 160%; inactive means in between
Target sequence (P09471 whole entry, looked up): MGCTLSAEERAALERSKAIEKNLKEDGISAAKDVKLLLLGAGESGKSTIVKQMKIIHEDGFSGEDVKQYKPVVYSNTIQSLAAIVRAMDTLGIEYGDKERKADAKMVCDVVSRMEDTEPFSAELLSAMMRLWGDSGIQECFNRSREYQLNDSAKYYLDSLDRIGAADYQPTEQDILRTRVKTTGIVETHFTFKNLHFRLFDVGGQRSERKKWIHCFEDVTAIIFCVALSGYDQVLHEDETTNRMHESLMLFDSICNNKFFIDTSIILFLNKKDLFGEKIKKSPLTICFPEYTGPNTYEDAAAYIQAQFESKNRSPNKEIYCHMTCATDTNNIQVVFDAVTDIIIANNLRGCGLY
Target sequence (P49795 whole entry, looked up): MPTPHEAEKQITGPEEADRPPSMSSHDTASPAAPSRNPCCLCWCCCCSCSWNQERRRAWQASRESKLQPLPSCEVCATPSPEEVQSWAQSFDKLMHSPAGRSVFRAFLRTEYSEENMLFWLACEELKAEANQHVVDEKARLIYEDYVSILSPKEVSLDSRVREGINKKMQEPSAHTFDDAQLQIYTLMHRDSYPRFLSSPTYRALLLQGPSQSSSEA
Numbers stand for hits; [ ] = remark or other dose. Most compounds without a hit are left out; they make up all but 1.2% or so of the library.

How did O=S1(=O)[C@H]2CC3O[C@]2(C[C@@H]3c2ccc(F)cc2)CN1Cc1ccc(Cl)cc1 do in these assays?
RGS4-Gao reg: inactive; RGS7-Gao: inconclusive; Avidin bead fluor: inactive; RGS16-Gao: inactive; RGS8-Gao: inactive

What do the screens show for `COC(=O)C1=C(C)NC2=C(C(=O)CC(C)(C)C2)C1c1ccsc1` (stereo unspecified)?
RGS4-Gao reg: 27.9; RGS7-Gao: 25.2; Avidin bead fluor: inactive; RGS16-Gao: 17.6; RGS8-Gao: 24.9; GSH bead fluor: inactive; Avidin counter: inactive; RGS8-Gao confirm: inactive; RGS7-Gao single: inactive; RGS16-Gao conf: inactive; RGS4-Gao single: inactive; RGS19-Gao conf: inactive

How did Cc1ccc(N(C(=O)Nc2ccccc2)C2=NCCC2)cc1 do in these assays?
RGS4-Gao reg: 44.2; RGS7-Gao: inconclusive; Avidin bead fluor: inactive; RGS16-Gao: inactive; RGS8-Gao: inactive; Avidin counter: inactive; RGS8-Gao confirm: inactive; RGS7-Gao single: 46.8; RGS16-Gao conf: inactive; RGS4-Gao single: 57.4; RGS19-Gao conf: inactive

What do the screens show for `CCOC(=O)NC(=O)CSc1nnnn1-c1ccccc1`?
RGS4-Gao reg: inactive; RGS7-Gao: inactive; Avidin bead fluor: 109; RGS16-Gao: inactive; RGS8-Gao: inactive; GSH bead fluor: inactive

How did Cc1ccc(C)c2nc3sc(C(=O)O)cc3cc12 do in these assays?
RGS4-Gao reg: inactive; RGS7-Gao: inactive; Avidin bead fluor: inactive; RGS16-Gao: inactive; RGS8-Gao: inactive; GSH bead fluor: inactive

How did Oc1csc(Cc2nc(-c3ccccc3F)cs2)n1 do in these assays?
RGS4-Gao reg: inactive; RGS7-Gao: inactive; Avidin bead fluor: inactive; RGS16-Gao: inactive; RGS8-Gao: inactive; GSH bead fluor: inactive

Results for CCN(CC)C1=CC2=CC(=C(C#N)C#N)CCC2CC1 (stereo unspecified) ?
RGS4-Gao reg: 165[activator]; RGS7-Gao: inactive; Avidin bead fluor: inactive; RGS16-Gao: inactive; RGS8-Gao: inactive; GSH bead fluor: inactive; Avidin counter: inactive; RGS8-Gao confirm: inactive; RGS7-Gao single: 167[activator]; RGS16-Gao conf: inactive; RGS4-Gao single: 130[activator]; RGS19-Gao conf: 363[activator]

How did O=S(=O)(c1cc(Cl)ccc1Cl)n1cccn1 do in these assays?
RGS4-Gao reg: inactive; RGS7-Gao: inactive; Avidin bead fluor: inactive; RGS16-Gao: inactive; RGS8-Gao: inactive; GSH bead fluor: inactive
